{"source": "PubChem BioAssay (NCATS)", "note": "Records with an inconclusive call do not appear. A call without a number means that no potency is given here. Active and inactive are the calls of the source. Calls follow the shape of the dose curve; as a rule, active = well fitted inhibition curve with a large enough effect; inconclusive = small, poorly fitted or top-dose-only effect; inactive = no such curve, though single readings can be large or run the other way. Potency is read from the fitted curve at half-maximal effect.", "data": [{"test_system": "Zika virus NS2B-NS3 protease (unlinked complex)", "test": "Primary screen GU Rhodamine qHTS for Zika virus inhibitors: Unlinked NS2B-NS3 protease assay (AID 1347159); also: nearly all actives have a fitted effect of over 60% in size", "settings": "Recombinant ZIKV NS2B-NS3 protease, Rhodamine110 substrate fluorescence; series mostly up to 107 µM", "text": "Avindra Nath, Ph.D., National Institute of Neurological Disorders and Stroke (NINDS), Bethesda, MD\nRadhakrishnan Padmanabhan, Ph.D., Georgetown University (GU), Washington D.C.\nZika Virus causes congenital defects, including microcephaly and is associated with Guillain-Barre syndrome, eningoencephalitis and myelitis in infected adult. […] Using a target-based approach, we hope to establish a screening paradigm to uncover novel, cell-active NS2B-NS3 protease (Zika Virus) specific inhibitors from NCATS' collection of small molecules using qHTS.\nFour assay panel was created to identify potential Zika Virus inhibitors. Namely, (1) GU unlinked NS2B-NS3 AMC tagged protease qHTS, (2) GU unlinked NS2B-NS3 Rhodamine tagged protease qHTS, (3) NINDS linked NS2B-NS3 AMC tagged protease qHTS, (4) NINDS linked NS2B-NS3 Rhodamine tagged protease qHTS. Active compounds were re-acquired and re-screened to confirm inhibition. Inhibitors were further screened against various confirmatory and counterscreens in dose response format.\nEarly Translation Branch (ETB)\nNational Center for Advancing Translational Sciences (NCATS), Rockville, MD\nNational Institute of Health (NIH), Bethesda, Maryland\nPadmanabhan lab provided the NS2B hydrophilic domain and NS3 protease domain in a noncovalent complex used for the unlinked assay. Control compound aprotinin is obtained from Thermo Scientific (#78432; Waltham, Massachusetts). Rhodamine110 substrate ([N-Cbz]-Nle-Lys-Arg-Arg-Rhod110-Arg-Arg-Lys-Nle-[N-Cbz]) was purchased from either Genscript or Bachem.\n1536-well Protease (Rhodamine110 Substrate) Assay:\nBriefly, 3 microL of enzyme (25 nM final concentration), in assay buffer (10 mM Tris-HCl pH 8.0 with 0.01% Tween 20) were dispensed into a 1,536-well solid-bottom black plate (Greiner Bio One, Monroe, NC). Twenty-three nL of compounds (final concentration range 7.28 nM to 114 microM) or control Aprotinin (final concentration range 3.47 nM to 114 microM) were transferred via Wako Pin-tool (Wako Automation, Richmond, VA). Samples were incubated (room temperature, protected from light) for 15 minutes followed by a 1 microL Rhodamine110 substrate addition (1.5 microM final concentration). Plates were then immediately read on a ViewLux High-throughput CCD imager (PerkinElmer, Waltham, MA) equipped with FITC fluorescence optics (480(20) nm excitation, 540(25) nm emission), then incubated (room temperature, protected from light) for 15 minutes (~15% conversion). The change in fluorescence intensity over the 15-minute reaction period was normalized against no-inhibitor and no-enzyme controls and the resulting percent inhibition data were fitted to a 4-parameter Hill equation. Aprotinin was used as intraplate control.", "values": [{"smiles": "CC(N[C@H]1C[C@H]1c1ccccc1)c1ccc2c(c1)OCCO2", "note": "(some centres not stated)", "Potency": "inactive"}, {"smiles": "CN1CCN(c2ccc([N+](=O)[O-])c3no[n+]([O-])c23)CC1", "Potency": "inactive"}, {"smiles": "CCc1c(C(=O)C(N)=O)c2c(OCC(=O)O)cccc2n1Cc1ccccc1", "Potency": "inactive"}, {"smiles": "O=C(N[C@H]1CN2CCC1CC2)c1ccc(Cl)cc1", "Potency": "inactive"}, {"smiles": "CC(=O)Nc1ccc(OC[C@](C)(O)C(=O)Nc2ccc([N+](=O)[O-])c(C(F)(F)F)c2)cc1", "Potency": "inactive"}, {"smiles": "Cc1c(C(=O)Nc2cccc(C(F)(F)F)c2)cc(-c2ccccc2)n1CCCN1CCOCC1", "Potency": "inactive"}, {"smiles": "Cc1ccccc1-n1c(Cn2cnc3c(N)ncnc32)nc2cccc(C)c2c1=O", "Potency": "inactive"}, {"smiles": "CC(=O)NCCc1c[nH]c2ccccc12", "Potency": "inactive"}, {"smiles": "CCNC(=O)CC1N=C(c2ccc(Cl)cc2)c2cc(OC)ccc2-n2c(C)nnc21", "note": "(configuration not stated)", "Potency": "inactive"}, {"smiles": "CCN(CC)C(=O)c1ccc(C2=CC3(CCNCC3)Oc3cccc(O)c32)cc1", "Potency": "inactive"}, {"smiles": "CC(=O)N(C)c1cccc(-c2ccnc3c(C(=O)c4cccs4)cnn23)c1", "Potency": "inactive"}, {"smiles": "Cc1[nH]nc2ccc(-c3cncc(OC[C@@H](N)Cc4c[nH]c5ccccc45)c3)cc12", "Potency": "inactive"}, {"smiles": "CCNC(=O)C[C@@H]1N=C(c2ccc(Cl)cc2)c2cc(OC)ccc2-n2c(C)nnc21", "Potency": "inactive"}, {"smiles": "S=C(NC1CCCCC1)N1CCC(c2cnc[nH]2)CC1", "Potency": "inactive"}, {"smiles": "O=C(O)CNC(=O)c1c(O)c2ccccc2n(Cc2ccccc2)c1=O", "Potency": "12.6 µM (active)"}, {"smiles": "CCOC(=O)Nc1ccc(NCc2ccc(F)cc2)cc1N", "Potency": "inactive"}, {"smiles": "CC1(N2CCC(n3c([C@@H]4CCCNC4)nc4ccccc43)CC2)CCCCCCC1", "Potency": "inactive"}, {"smiles": "O=C(N[C@@H](COc1ccc2[nH]c(=O)[nH]c2c1)c1ccccc1)c1cccn(Cc2ccc(F)c(F)c2)c1=O", "Potency": "inactive"}, {"smiles": "CC(C)N(CCNC(=O)CN1CCCC1=O)C(C)C", "Potency": "inactive"}, {"smiles": "O=C(Oc1ccc([N+](=O)[O-])cc1)N1CCN(Cc2cccc(Oc3ccccc3)c2)CC1", "Potency": "inactive"}, {"smiles": "Cc1ccccc1-n1c(Cn2ncc3c(N)ncnc32)nc2cccc(C)c2c1=O", "Potency": "inactive"}, {"smiles": "O=C1C=CC[C@@H]2[C@H]3CCCN4CCC[C@@H](CN12)[C@@H]34", "Potency": "inactive"}]}]}
